Results as given in PubChem BioAssay (NCATS).
Records with an inconclusive call do not appear. Active and inactive are the calls of the source. Calls come from the whole dose curve; as a rule, active = well fitted curve in the direction sought with a large enough effect; inconclusive = small, poorly fitted or top-dose-only effect, or another doubt; inactive = no such curve, though single readings can be large; an effect the other way counts as inactive or inconclusive.

Key:
[1] = HEK293 12hr Apoptosis Induction qHTS against the NCATS CANVASS Library (AID 1347361)
Summary of the method: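 HEK293 cells (500/well) were exposed to an 11-point qHTS concentration series for 12 hours at 37 degrees C. Caspase-3/7 activity was then read by DEVD-substrate luciferase luminescence after 15 min at room temperature.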

[2] = system: NAD(P)H diaphorase (Clostridium kluyveri); assay: Diaphorse counterscreen qHTS: Assay Interference Panel against the NCATS CANVASS Library (AID 1347362)
Summary of the method: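 Counterscreen for coupling-enzyme interference: resorufin fluorescence from resazurin/NADH turnover, read after 5 min at room temperature. Compounds were tested over an 11-point series after 15 min dark preincubation with diaphorase in PBS-Tween.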

[3] = target: Luciferin 4-monooxygenase (Photinus pyralis) (UniProt P08659); assay: Firefly luciferase counterscreen qHTS: Assay Interference Panel against the NCATS CANVASS Library (AID 1347363)
Luciferin 4-monooxygenase (Photinus pyralis), sequence (P08659 whole entry, looked up): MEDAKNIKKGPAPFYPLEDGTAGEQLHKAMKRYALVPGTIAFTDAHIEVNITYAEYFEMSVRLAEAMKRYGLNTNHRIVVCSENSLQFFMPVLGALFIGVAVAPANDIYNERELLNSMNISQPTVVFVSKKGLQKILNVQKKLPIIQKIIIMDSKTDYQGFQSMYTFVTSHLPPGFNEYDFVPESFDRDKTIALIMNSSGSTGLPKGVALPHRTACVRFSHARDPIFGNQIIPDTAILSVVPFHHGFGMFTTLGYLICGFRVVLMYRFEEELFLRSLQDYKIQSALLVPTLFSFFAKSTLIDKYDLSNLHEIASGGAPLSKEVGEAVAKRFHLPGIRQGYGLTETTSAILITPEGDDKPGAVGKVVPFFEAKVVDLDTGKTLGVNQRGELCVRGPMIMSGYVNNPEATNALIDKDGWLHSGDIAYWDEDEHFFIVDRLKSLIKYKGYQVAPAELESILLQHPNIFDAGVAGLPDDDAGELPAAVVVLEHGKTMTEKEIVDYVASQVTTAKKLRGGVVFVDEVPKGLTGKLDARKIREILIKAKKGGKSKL
From the text: Natural products and their derivatives continue to be wellsprings of nascent therapeutic potential. However, many laboratories have limited resources for biological evaluation, leaving their previously isolated or synthesized compounds largely or completely untested. To address this issue, the Canvass library of natural products was assembled (https://tripod.nih.gov/canvass), in collaboration with academic and industry researchers, for quantitative high-throughput screening (qHTS) across a diverse set of cell-based and biochemical assays. The pure (>85% purity by liquid chromatography/mass spectrometry [LC/MS]) Canvass library of 346 natural products were submitted by 45 academic laboratories and companies around the world. […] The library was formatted into 1536-well plates and evaluated in 50 qHTS (in an 11-pnt concentration series) bioassays with broad scope of disease-relevant mechanisms. The resulting data set from 50 different assays was then systematically analyzed to identify overall trends and specific natural products with interesting biological activities. […] The assay measures the relative levels of luminescence, to identify compounds that inhibit the activity of luciferase. […]
Luciferase Interference counterscreen protocol 1. […] Luminescence signal was acquired via the ViewLux plate reader (PerkinElmer) using a clear emission filter and a 2 second exposure, 2x binning settings.

[4] = SDT Cancer Cell Toxicity qHTS against the NCATS CANVASS Library (AID 1347365);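 note: SDT canine glioma cells 500 per well in 1536 well plates; nearly all actives have a fitted effect of over 60% in size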
Summary of the method: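 Luminescent ATP read-out (CellTiterGlo) after 72 hr compound exposure of dog glioma SDT cells, 500 per well. Eleven-point titrations; bortezomib titration run alongside as control.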

[5] = qHTS for ATAD5 Agonist screened against the NCATS CANVASS Library (AID 1347367);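 note: luciferase reporter driven by ATAD5 which rises upon DNA damage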
Summary of the method: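 Luciferase reporter under ATAD5 control, stably integrated in HEK293T cells (2000/well). Compounds (11 points) incubated 16 h at 37C; viability read first by CellTiter-Fluor, then luminescence reporting ATAD5 activation. MMS positive control.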

[6] = G06 Cancer Cell Toxicity qHTS against the NCATS CANVASS Library (AID 1347368); note: nearly all actives have a fitted effect of over 60% in size
Summary of the method: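 ATP luminescence (CellTiterGlo) readout of cytotoxicity. Canine G06 glioma cells, 500/well, 72 hr incubation at 37C with compounds; bortezomib titration served as control.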

[7] = MCF7 Cancer Cell Toxicity qHTS against the NCATS CANVASS Library (AID 1347369)
Summary of the method: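 MCF7 cells (500/well) were exposed 72 h at 37 °C to compounds in an 11-point series. Viability was read as ATP content by CellTiterGlo luminescence.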

[8] = qHTS for ATAD5 Antagonist screened against the NCATS CANVASS Library (AID 1347370);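 note: HEK293T cells carrying an ATAD5 luciferase reporter co-treated with 10 µM 5-fluorouridine; nearly all actives have a fitted effect of over 65% in size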
Summary of the method: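 HEK293T-ATAD5 luc reporter, 2000 cells/well; 5hr attach; cpd + 10 uM 5-FUrd; 16hr 37C, 5% CO2. Readouts: CellTiter-Fluor fluorescence (1hr), then Amplite luciferase luminescence (30min RT).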

[9] = J3T Cancer Cell Toxicity qHTS against the NCATS CANVASS Library (AID 1347371);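 note: J3T is a canine glioma cancer cell line seeded at 500 cells per well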
From the text: Natural products and their derivatives continue to be wellsprings of nascent therapeutic potential. However, many laboratories have limited resources for biological evaluation, leaving their previously isolated or synthesized compounds largely or completely untested. To address this issue, the Canvass library of natural products was assembled (https://tripod.nih.gov/canvass), in collaboration with academic and industry researchers, for quantitative high-throughput screening (qHTS) across a diverse set of cell-based and biochemical assays. […] The library was formatted into 1536-well plates and evaluated in 50 qHTS (in an 11-pnt concentration series) bioassays with broad scope of disease-relevant mechanisms. The resulting data set from 50 different assays was then systematically analyzed to identify overall trends and specific natural products with interesting biological activities. […] This assay uses ATP (luminescence) content to measure the cytotoxiciy of compounds on J3T dog glioma cancer cell line. […]
Cancer Cell Toxicity qHTS protocol: for cell lines G06, J3T, and SDT. […] Luminescence signal was acquired via the ViewLux plate reader (PerkinElmer) using a clear emission filter, 2 sec exposure, and 1x binning settings.

[10] = KB-3-1 Cancer Cell Toxicity qHTS against the NCATS CANVASS Library (AID 1347366); conditions: KB-3-1 viability, CellTiter-Glo luminescence, 72 h; at 46.1 µM (top of the series); note: nearly all actives have a fitted effect of over 75% in size
Summary of the method: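 KB-3-1 cells (500/well) in DMEM with 10% FBS were exposed to compounds for 72 h at 37C. Viability was read by CellTiter-Glo luminescence.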

Measured: outcome

C=C(C)[C@@H]1CC[C@]2(C(=O)O)CC[C@]3(C)[C@H](CC[C@@H]4[C@@]5(C)CC[C@H](O)C(C)(C)[C@@H]5CC[C@]43C)[C@@H]12
inactive: [1] | [2] | [3] | [4] | [5] | [6] | [7] | [8] | [9]

O=c1c(O)c(-c2ccc(O)c(O)c2)oc2cc(O)ccc12
inactive: [1] | [3] | [10] | [5] | [7] | [8] | [9]
